High-throughput results as filed in PubChem BioAssay.
KCNH2 3.1 inh – qHTS for Inhibitors of KCHN2 3.1: Mutant qHTS; Potassium voltage-gated channel subfamily H member 2, brain isoform KCNH2 3.1 (human); activity change, % (tested at about 1.8 µM); AID 720553, 2013; 0.95% of 340,000 active; U2OS KCNH2 3.1, thallium flux FluxOr; active compounds read low;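 active = maximum activity change below -70%; inconclusive = maximum activity change from -70% to -50%; inactive = maximum activity change above -50%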;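 also: thallium influx rate constant from kinetic fluorescence after stimulation buffer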
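Kinetic fluorescence (2 min after stimulation buffer) measures Tl+ influx through KCNH2 3.1 expressed by viral transduction in U2OS cells; the rate constant is normalized against DMSO controls serving as positive and negative references.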
Luc counter – Counterscreen for Luciferase (Kinase-Glo TM) Inhibition; Potency, µM (highest dose often 38.3 µM), for inactives: at the highest dose activity change, negative = inhibition, usual class: inhibitors; AID 1379, 2008; Luciferin 4-monooxygenase (Photuris pensylvanica), Q27757; Kinase-Glo luciferase, ATP luminescence, 8 min; 0.28% of 200,000 active; active = well fitted inhibition curve with a large enough effect; inconclusive = small, poorly fitted or top-dose-only effect; also: potency is read from the fitted curve at half-maximal effect; nearly all actives have a fitted effect of over 60% in size
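Kinase-Glo luciferase light output from ATP and luciferin was measured with 10 uM ATP, within the enzyme's linear range. Buffer: 50 mM imidazole pH 7.2, 50 mM KCl, 7 mM MgCl2, 0.01% Tween 20, 0.05% BSA; luminescence read after 8 min at ambient temperature.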
hERG WT inh – qHTS for Inhibitors of KCHN2 3.1: Wildtype qHTS; activity change, % at 1.84 µM; U2OS, BacMam KCNH2, thallium flux FluxOr; active compounds read low; 0.37% of 340,000 active; AID 720551, 2013; Voltage-gated inwardly rectifying potassium channel KCNH2 (Homo sapiens), Q12809;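 active = maximum activity change below -70%; inconclusive = maximum activity change between -70% and -50%; inactive = maximum activity change above -50%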
Target sequence (Q12809 whole entry, looked up): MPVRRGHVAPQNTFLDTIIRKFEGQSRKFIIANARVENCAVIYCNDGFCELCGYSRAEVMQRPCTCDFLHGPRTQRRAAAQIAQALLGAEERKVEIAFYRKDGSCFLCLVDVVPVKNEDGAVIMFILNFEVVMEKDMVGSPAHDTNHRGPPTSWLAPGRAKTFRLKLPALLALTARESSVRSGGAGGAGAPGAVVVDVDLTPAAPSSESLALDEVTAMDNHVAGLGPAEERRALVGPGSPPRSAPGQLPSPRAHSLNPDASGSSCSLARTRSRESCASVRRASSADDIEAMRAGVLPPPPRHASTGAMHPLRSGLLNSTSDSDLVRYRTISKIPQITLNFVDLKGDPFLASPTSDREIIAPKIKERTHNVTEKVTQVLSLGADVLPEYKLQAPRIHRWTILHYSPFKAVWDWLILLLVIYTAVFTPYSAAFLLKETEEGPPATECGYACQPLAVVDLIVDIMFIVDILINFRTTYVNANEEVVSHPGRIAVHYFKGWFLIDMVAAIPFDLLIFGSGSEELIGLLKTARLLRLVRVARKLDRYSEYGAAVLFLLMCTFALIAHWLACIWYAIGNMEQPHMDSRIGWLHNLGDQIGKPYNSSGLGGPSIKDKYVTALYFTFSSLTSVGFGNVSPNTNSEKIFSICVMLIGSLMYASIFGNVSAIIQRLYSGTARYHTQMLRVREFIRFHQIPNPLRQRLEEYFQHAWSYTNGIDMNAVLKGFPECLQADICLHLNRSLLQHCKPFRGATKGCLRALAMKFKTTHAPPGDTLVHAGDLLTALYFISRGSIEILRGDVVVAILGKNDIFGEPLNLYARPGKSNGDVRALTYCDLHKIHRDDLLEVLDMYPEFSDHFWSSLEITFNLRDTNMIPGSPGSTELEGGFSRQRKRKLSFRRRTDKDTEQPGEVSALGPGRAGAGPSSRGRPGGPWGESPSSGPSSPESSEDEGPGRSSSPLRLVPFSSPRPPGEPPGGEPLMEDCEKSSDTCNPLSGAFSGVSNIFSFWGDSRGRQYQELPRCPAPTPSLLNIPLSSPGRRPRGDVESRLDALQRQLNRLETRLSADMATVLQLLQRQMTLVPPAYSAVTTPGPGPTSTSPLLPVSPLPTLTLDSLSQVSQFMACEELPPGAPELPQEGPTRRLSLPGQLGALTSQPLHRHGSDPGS
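U2OS cells transduced with wild-type KCNH2 virus are loaded with FluxOr dye for 45 min, and thallium flux is measured in kinetic reads before and after stimulation buffer. Rate constants are normalized to DMSO controls.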
* = called active by the depositor; ? = inconclusive; nt = no result shown; [ ] = remark or other dose. An excerpt weighted towards active compounds, which were near 1.2% of everything screened. % is scaled to controls: 0 for no effect and ±100 for the full control effect.

SMILES | KCNH2 3.1 inh | Luc counter | hERG WT inh
COc1ccc(C(CNC(=O)CCNS(=O)(=O)c2ccc(C)cc2)N2CCOCC2)cc1 (configuration not stated) | 11.5 | nt | 0.2
C/C=C/c1ccc(OCC(O)CNCCc2ccc(OC)cc2)c(OC)c1 (configuration not stated) | -71.0* | nt | 2.8
O=C(COC(=O)c1cc(S(=O)(=O)N2CCOCC2)c(Cl)cc1Cl)NC1CC1 | 2.9 | nt | -25.9
O=C(CSc1nc2ccccc2c(=O)n1Cc1ccc(Cl)cc1)NCc1cccs1 | -82.0* | 1.5% | -5.6
COc1ccc(C(=O)NCCS(=O)(=O)N2CCCC2)cc1 | 6.9 | nt | -5.8
Cn1c(=Nc2ccc(N3CCOCC3)cc2)ccc2ccccc21 | -5.7 | 1.3% | 3.3
O=C(CSc1nnc(COc2ccccc2)o1)c1ccccc1 | -98.9* | -0.5% | 5.0
CCC(CC)c1nnc(NC(=O)CC(C)c2ccccc2)s1 (configuration not stated) | -71.7* | nt | -5.4
COc1cc2c(-c3ccc(O)cc3)nc3c(c(C)nn3-c3ccccc3)c2cc1OC | 7.9 | -0.5% | 6.6
COc1ccc(S(=O)(=O)N2CCOCC2)cc1NC(=O)CSc1ccccc1 | -2.3 | nt | 11.8
CN1C(=O)CS/C1=N\NC(=O)COc1cccc2cccnc12 | 4.5 | 0.3% | 3.5
Cc1cc(=O)oc2cc(OCC(=O)Nc3ccc(F)cc3F)ccc12 | -23.1 | nt | -0.3
CC(C)Oc1ccc(S(=O)(=O)N2CCOCC2)cc1NC(=O)CCCSc1ccccc1 | -72.2* | nt | -0.6
Cc1csc(=O)n1CCC(=O)OCC(=O)Nc1ccc(S(N)(=O)=O)cc1 | -16.1 | nt | 3.7
CC(CCN)(CCN)[N+](=O)[O-] | nt | -5.5%[7.66 µM] | nt
CCOc1cc(CN2CCCC(C(=O)c3cccc(C(F)(F)F)c3)C2)ccc1O (configuration not stated) | -46.9 | 0.1% | 42.5
CCCCN(C(=O)c1ccc2c(c1)OCO2)C1CCS(=O)(=O)C1 (configuration not stated) | -76.5* | nt | 1.3
CC(CN1CCN(C/C=C/c2ccccc2)CC1)c1ccccc1 (configuration not stated) | -10.1 | nt | 25.3
COc1ccc(CN2CCN(CCSc3ccc(C)cc3)CC2)c(OC)c1OC | -77.5* | nt | 52.4
CCCN(CC(=O)Nc1ccccc1OC)C(=O)c1cc(-c2cccs2)nn1-c1ccccc1 | -11.4 | nt | 0.3
O=c1cc(-c2cccc(F)c2)[nH]c2ccc(Cl)cc12 | nt | 1.9%[39.9 µM] | nt
CC1C=CCC2C(=O)N(c3cccc(C(=O)Nc4ccc(F)cc4)c3)C(=O)C12 (configuration not stated) | 7.8 | nt | 4.8
COc1ccc(C(CCNCc2ccc(F)cc2)c2ccc(F)cc2)cc1 (configuration not stated) | -6.5 | -2.9% | ?
Cc1noc(C)c1C(=O)OCC(=O)NCCc1ccc(S(N)(=O)=O)cc1 | -83.7* | nt | -9.6
CCN(C(=S)Nc1ccc(OC(F)F)cc1)C1CCCCC1 | -15.9 | -1.8% | 0.8
SMILES | KCNH2 3.1 inh | Luc counter | hERG WT inh
CCOc1ccc(NC(=O)CN2CCN(CC(=O)Nc3ccc4c(c3)OCCO4)CC2)cc1 | ? | 2.2% | 11.7
Cc1ccc2c(c1C)NC(=O)C21N2CCCC2C(C(=O)c2ccc3ccccc3c2)C12C(=O)Nc1ccccc12 (configuration not stated) | -86.5* | nt | -5.0
Cc1cc(NC(=O)CSc2nc3ccccc3c(=O)n2Cc2ccccc2)no1 | -1.0 | -9.2% | 1.9
CCOc1ccc(-c2csc(NNC3=NCCCCC3)n2)cc1 | -15.8 | 1.7% | 3.7
CC1(C)CCC(=O)N2CC[C@H]3C[C@H](OC(=O)Nc4ccccc4)C[C@@H]1[C@H]32 | 5.8 | nt | -6.1
C=CCOc1ccc(C(=O)n2cc(C(=O)OC)c3ccccc32)cc1 | 7.4 | nt | 2.0
Clc1ccc2nc(N3CCCCC3)[nH]c2c1 | 5.1 | -20.1% | -1.1
O=C1c2ccccc2-c2nnc(-c3ccc(F)cc3)cc21 | -3.9 | 5.01µM* | 10.4
N#Cc1c2n(c3c(=O)n(CC(=O)c4ccc(Br)cc4)cnc13)CCCC2 | -10.3 | -0.3% | 7.4
COc1ccc(S(=O)(=O)Nc2ccc3c(c2)C(=O)N([C@H](C)CO)C[C@H](C)[C@@H](CN(C)C(=O)Nc2c(C)noc2C)OCCCC[C@H](C)O3)cc1 | -24.1 | nt | 0.6
Cc1ccc(C)c(NC(=O)CCN2CC(C)CC(C)C2)c1 (configuration not stated) | -73.4* | nt | -1.6
CCCCN(C)CC(O)Cn1cc(/C=C/C(=O)c2cccs2)c2ccccc21 (configuration not stated) | -14.3 | -2.3% | 0.0
Cc1cc(OCc2cc(C(=O)NC(C)c3c(C)nn(C)c3C)no2)cc(C)c1Cl (configuration not stated) | -1.1 | nt | -8.0
O=C(CCc1ccccc1)NNC(=O)COc1ccccc1 | -100.5* | -2.6% | 6.6
Cc1c(C(=O)NCc2cccs2)oc2ccccc12 | -79.1* | -0.9% | -1.5
O=c1c(-c2ccccc2)c(O)c2ccccc2n1-c1ccccc1 | -71.6* | nt | -17.9
COCCN(C(=O)c1c(C)noc1C)c1c(N)n(CC(C)C)c(=O)[nH]c1=O | 0.7 | nt | -5.2
N#CCCN(C(=O)COC(=O)c1ccc(S(=O)(=O)N2CCCC2)cc1)c1cccc(Cl)c1 | 13.1 | nt | -8.1
CN(c1ccc(OCC(=O)N2CCCC2)cc1)S(=O)(=O)c1ccc(Cl)cc1 | 10.9 | nt | -132.9*
Cc1c(C=O)c2cc(OCc3ccccc3)ccc2n1C | 11.5 | nt | 2.7
COc1ccc(NC(=O)c2cc3sccc3n2Cc2ccc(F)cc2)cc1OC | -2.3 | -3.0% | -249.1*
O=C(NCCc1ccccc1O)c1cc2c(cc1[N+](=O)[O-])OCO2 | 6.5 | nt | 18.0
COc1ccc(C)cc1NC(=O)C(Sc1nnc(Nc2cc(C)ccc2OC)s1)c1ccccc1 (configuration not stated) | -11.3 | -1.0% | -121.4*
COc1ccc(N2CCN(C(=O)c3cc(-c4ccc(F)cc4)[nH]c3C)CC2)cc1 | -82.9* | nt | -88.3*
O=C(O)c1ccccc1C(=O)c1ccc(Sc2ccc(Cl)cc2)c([N+](=O)[O-])c1 | 3.8 | nt | 0.5
COc1ccc(C(CNC(=O)c2cccc(NS(=O)(=O)c3ccc(Br)cc3)c2)N(C)C)cc1 (configuration not stated) | -80.0* | nt | 6.7
Cc1ccc(C(OCC(O)CNCc2ccc(F)cc2)c2ccccc2)cc1 (configuration not stated) | -106.3* | nt | -78.7*
CCC(C)N(C(=O)CCC(=O)Nc1cc(C)on1)C(C(=O)NC(C)(C)C)c1ccccc1Cl (configuration not stated) | 0.0 | nt | -2.8
O=C(/C=C/c1ccccc1)NC(=S)Nc1ccc(CN2CCOCC2)cc1 | -85.5* | 1.4% | -0.2
COc1ccc(NC(=O)c2ccc3c(SCC(=O)O)c4c(nc3c2)CCCC4)c(OC)c1 | -158.1* | -1.8% | -6.0
